# RAD54 inh: inhibitors of human RAD54 branch migration, primary screen, biochemical, fluorescence, single point. inhibition, % at 10.4 µM. AID 602329, 2012. RAD54 Holliday junction branch migration, FAM/BHQ fluorescence. 360,000 tested, 0.14% active. DNA repair and recombination protein RAD54-like (Homo sapiens), Q92698;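 active = mean normalized replicate activity at least 40 and at least half of replicates scoring 40 or more; inconclusive = only one of the two criteria met; inactive = mean below 40 and under half of replicates reaching 40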;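 note: 0% = median of neutral control wells and 100% = median of positive control wells; inhibitors cause a drop in the FAM fluorescence signal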
# Target sequence (Q92698 whole entry, looked up): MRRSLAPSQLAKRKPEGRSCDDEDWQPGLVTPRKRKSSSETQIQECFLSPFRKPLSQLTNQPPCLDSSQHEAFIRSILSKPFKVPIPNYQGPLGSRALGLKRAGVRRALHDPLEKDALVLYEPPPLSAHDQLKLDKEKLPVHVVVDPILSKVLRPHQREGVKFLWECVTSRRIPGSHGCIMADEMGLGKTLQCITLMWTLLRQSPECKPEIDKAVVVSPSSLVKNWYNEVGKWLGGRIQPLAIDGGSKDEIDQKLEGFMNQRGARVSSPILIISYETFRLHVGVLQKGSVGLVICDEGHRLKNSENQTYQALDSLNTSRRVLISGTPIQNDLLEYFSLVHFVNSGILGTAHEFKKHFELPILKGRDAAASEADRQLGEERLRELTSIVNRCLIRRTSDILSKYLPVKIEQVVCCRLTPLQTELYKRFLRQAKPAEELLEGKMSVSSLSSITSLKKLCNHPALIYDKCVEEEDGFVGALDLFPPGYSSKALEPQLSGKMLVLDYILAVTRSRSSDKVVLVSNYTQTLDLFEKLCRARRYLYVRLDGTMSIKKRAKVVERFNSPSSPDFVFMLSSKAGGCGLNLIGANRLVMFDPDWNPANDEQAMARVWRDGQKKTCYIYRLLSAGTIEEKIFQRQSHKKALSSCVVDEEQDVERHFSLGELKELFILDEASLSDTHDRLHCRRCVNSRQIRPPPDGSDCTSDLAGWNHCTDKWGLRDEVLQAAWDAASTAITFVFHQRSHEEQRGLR
# CFTR F508del cor: F508del CFTR correction, initial screen, CFBE line, single point | CFBE cells, YFP halide quenching; stimulated with forskolin plus potentiator P3; % fluorescence drop versus neutral controls | activity (quench increase), % at 7.58 µM | 350,000 tested, 0.36% active | AID 720511, 2013;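 active = mean added fluorescence quench of at least 8% versus neutral control, with both replicates also reaching 8%; inconclusive = only one of the mean or replicate conditions met; inactive = mean below 8% and not both replicates reaching 8%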;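 note: cells transiently co-express mutant CFTR-F508del with the halide-sensitive YFP; corrector assay measuring rescue of mutant channel to the surface after 24 h compound exposure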
# RAD52 inh: RAD52 DNA annealing inhibitors, primary screen, biochemical, FRET, single point, set 2; DNA repair protein RAD52 homolog (Homo sapiens), P43351; recombinant RAD52 DNA annealing, FRET fluorescence; inhibition, % at 18.7 µM; 360,000 tested, 0.46% active; AID 651710, 2012;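 active = every replicate showing at least 50% inhibition; inconclusive = mean inhibition at least 50% but not in every replicate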
# LGR2 inh: inhibitors of bursicon-induced LGR2 CRE-luciferase signal, primary screen, cell-based, HEK293, CRE-luciferase reporter, bursicon stimulation. AID 720647, 2013. Drosophila bursicon receptor LGR2 (rickets). inhibition, % at 9.99 µM. bursicon-stimulated, 4 h. 380,000 tested, 0.35% active;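 active = drop in luminescence signal, shown as inhibition above about 50% in the replicate tests, limit read from the data, passing the limit was not always enough; inconclusive = probably only some replicates passing the limit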;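 note: agonist challenge used bursicon conditioned medium at about half maximal strength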
# GSIS activator: GLuc luminescence reporter in INS-1E cells, primary screen for activators of glucose-dependent secretion of insulin; activation, % at 16.6 µM; 370,000 tested, 0.61% active; INS-1E GLuc reporter insulin secretion, 2-3 h; AID 743287, 2014;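 active = lowest replicate activation of at least 40%, so every replicate reaches that level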;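 note: 0% = median of neutral control wells and 100% = median of IBMX positive control wells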
# EWS-Fli block: EWS/Fli-driven NR0B1 reporter inhibitors, primary screen, A673 cells, NR0B1 luciferase, luminescence, MLPCN library; inhibition, % at 12.6 µM; 350,000 tested, 0.67% active; AID 651661, 2012; viability-normalised;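 active = mean inhibition of at least 50% after viability correction, with every replicate also passing that limit; inconclusive = mean reaches 50% but only one of two replicates passes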;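 note: firefly luciferase signal divided by Alamar Blue viability fluorescence both relative to DMSO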
# An asterisk follows results filed as active; i = inactive; ? = inconclusive; · = not tested or not shown; ! = not confirmed by another sample. Hits are enriched below; roughly 1.8% of the tested compounds scored in any of these assays.
SMILES,RAD54 inh,CFTR F508del cor,RAD52 inh,LGR2 inh,GSIS activator,EWS-Fli block
COc1ccc(OC)c(CCNC(=O)c2ccc3c(c2)N(Cc2ccccc2)CCS3)c1,-2,4,-19,13,0,11
O=C(COc1ccc(F)cc1)N(Cc1cccc(Br)c1)C1CCS(=O)(=O)C1 (stereo not drawn),-10,1,-9,-4,-5,14
CC(C)c1ccc(CN2CCC2(C)C(=O)Nc2cccc(Oc3ccccc3)c2)cc1 (stereo not drawn),-3,2,-12,8,-2,16
Cc1ccc2oc(-c3cccc(NC(=O)Cc4cccs4)c3)nc2c1,-4,·,·,-55,65*,·
CCOC(=O)C1CCN(C2=NC(=O)/C(=C/c3ccc(OC)c(OC)c3)S2)CC1,8,-1,13,-17,11,6
CSc1nc(NC(C)(C)C)nc(N2CCOCC2)n1,1,·,·,·,·,·
CCCCNC(=S)Nc1ccc2cn[nH]c2c1,7,-2,-11,-24,10,-9
CC1(C)SC2c3ccccc3C(=O)N2[C@@H]1C(=O)NC1CC1 (stereo partly drawn),·,-1,-12,-6,42*,1
CCc1ccc(-c2nc(C(N)=O)c3[nH]c(=O)n(-c4ccccc4OC)c3n2)cc1,7,8.9*,9,·,·,63*
C[C@H](CO)N1C[C@H](C)[C@@H](CN(C)Cc2ccc(Cl)c(Cl)c2)Oc2ccc(NC(=O)Nc3ccc(F)cc3)cc2CC1=O,1,3,33,21,4,63*
COc1ccc(-c2cnnc(N/N=C/c3ccc(-c4ccc([N+](=O)[O-])cc4)o3)n2)cc1,·,-2,-9,-5,3,53*
CCCCCCN1C[C@H](n2cc(C3CC3)nn2)[C@@H](O)C[C@@H]1c1ccc(C)cc1,-3,0,-7,-45,274*,-17
CCOC(=O)c1c(N)c(C#N)c2n1CCCC2,3,·,·,14,71*,·
CCCc1ccc(-c2ccc(/C=C/C(=O)O)cc2)nc1,·,-6,-11,58*,-4,56*
CC(=O)Nc1cc2ccccc2oc1=O,·,-3,-13,-5,4,-9
CC1OC(CC(=O)O)CC2=C1C(=O)c1c(O)cccc1C2=O (stereo not drawn),·,-3,-8,99*,72*,32
COc1ccc(C[C@H]2CN3C(=NC[C@@H]3Cc3ccccc3)N2CCNC(=O)CCC2CCCCC2)cc1,21,3,26,82*,155*,?
C[C@H](CO)N1C[C@H](C)[C@@H](CN(C)C)OCCCC[C@H](C)Oc2ccc(NC(=O)Nc3ccc(F)cc3)cc2C1=O,·,0,·,-5,0,0
COC(=O)[C@]1(Cc2ccccc2)N[C@H](CN(C)C(=O)Nc2ccc(C)cc2)[C@@H]2C(=O)N(C)C(=O)[C@@H]21,7,-3,4,-35,65*,1
Cc1cccc(C)c1NC(=O)C1c2ccccc2Oc2ccccc21,·,·,·,-16,51*,·
Cc1ccccc1N1C(=O)CC(Sc2nnc(-c3ccccc3)o2)C1=O (stereo not drawn),-1,·,·,·,·,·
O=C(/C=C/c1ccccc1Cl)NCCc1ccccc1,-10,0,-5,-73,-43,-117
COC(=O)C1(C)CCCC2(C)C3CCC(C(C)C)C(CO)C3C(CO)CC12 (stereo not drawn),-10,8.0*,-13,17,2,6
CCN(C(=O)COC(=O)c1cc(-c2ccccc2)nc2c1c(C)nn2-c1ccc(C)cc1)C1CCS(=O)(=O)C1 (stereo not drawn),·,8.2*,-8,-5,-2,12
COc1ccc(N2CC(C(=O)N/N=C/c3ccc(C)cc3)CC2=O)cc1 (stereo not drawn),-5,·,-9,3,-14,60*
SMILES,RAD54 inh,CFTR F508del cor,RAD52 inh,LGR2 inh,GSIS activator,EWS-Fli block
CN(c1ccc(S(=O)(=O)N2CCOCC2)cn1)C1CCCCC1,·,·,·,-32,-5,·
Cc1ccc(NCc2nnc(SCC(=O)Nc3ncc(C)s3)n2Cc2ccco2)c(C)c1,-1,·,·,·,156*,·
COc1ccc(CCN(C)C(=O)Cc2ccc(-c3ccccc3)cc2)cc1OC,-9,6,-13,-16,-22,33
COC(=O)[C@@H]1[C@H]2C[C@H]3c4[nH]c5ccccc5c4CCN3C[C@@H]2CC[C@@H]1O,1,5,3,7,27,-9
O=C(Cn1cnc2c(OCc3ccccc3)ncnc21)NCc1ccccn1,16,0,-11,14,41*,-3
Cc1ccc(C(=O)/C=C2\NCC(C)NC2=O)cc1 (stereo not drawn),8,·,·,54*,8,·
COc1ccccc1CCn1cnc(-c2ccccc2)c1CC(C)C,·,1,4,52*,·,26
COc1cc(OC)c2c3c(c(C4CCCCC4)nc2c1)CCC3,3,4,-11,-16,266*,8
CN1c2ccc(-c3cccc(F)c3)cc2[C@H]2[C@H](CCN2S(=O)(=O)c2cccc(F)c2)[C@@H]1CO,0,0,6,5,-41,6
O=C1CC(NS(=O)(=O)c2cccs2)CN1c1ccccc1 (stereo not drawn),8,-4,0,12,1,-4
Cc1cccc(CSCCNC(=O)CN(c2cc(C)cc(C)c2)S(C)(=O)=O)c1,4,1,-7,-13,-47,8
c1ncc(-c2ccc(C3[C@@H]4CN(Cc5cocn5)C[C@H]3N4)cc2)cn1 (stereo partly drawn),·,1,41,7,14,-3
CC12CCC(CC1O)C2C(=O)O (stereo not drawn),·,8.2*,-13,8,·,-4
C[C@H](CO)N1C[C@H](C)[C@@H](CN(C)CC2CC2)OCCCC[C@H](C)Oc2ccc(NC(=O)Nc3ccc4c(c3)OCO4)cc2C1=O,8,-3,48,-3,-6,·
CC(=O)N1CC2(C1)[C@H](c1ccccc1)[C@@H](CO)N2Cc1ccccc1F,·,·,·,·,18,·
Cn1nnnc1Sc1ncnc2scc(-c3ccc[nH]3)c12,1,-3,-45,45,-15,-16
CCN(CC)C(=O)Cn1cc(C(=O)C(=O)N2CCN(Cc3ccccc3)CC2)c2ccccc21,·,1,-20,7,60*,6
Cc1cccc2nc3ccccc3cc12,1,-1,-1,-2,6,-16
O=C(O)c1ccc(N/N=C/c2ccncc2)cc1,·,1,-9,1,4,-32
CC(=O)NCCc1ccc(C(=O)COC(=O)C2CCCCC2)cc1,·,3,-2,77*,-4,-5
Nc1[nH]c(C(=O)c2ccccc2)c(-c2ccc(Cl)cc2Cl)c1C(=O)c1ccc(Cl)cc1,·,-1,-12,-6,-28,-2
COc1cc(-c2cnc3c(NC=O)cc(-c4cccc(C(F)(F)F)c4)cn23)cc(OC)c1OC,3,8.7*,-36,13,8,21
Cc1ccc(-c2ccc(C3[C@@H]4CN(S(=O)(=O)c5ccc(C)cc5)C[C@H]3N4)cc2)cc1 (stereo partly drawn),·,-5,74*,0,71,8
